Assay outcomes from PubChem BioAssay.
HGIII-sPLA2 inh = Blocks human group III sPLA2 activity; inhibition, % at 12.2 µM; QFRET BODIPY PC-A2 liposome hydrolysis, fluorescence; AID 743126; Q9NZ20; 370,000 compounds, 0.56% hits;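 active = inhibition above mean plus 3 SD of compounds lying within the high and low control bounds, cut at about 19% in these data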;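 note: 0% = median of test compound wells and 100% = no enzyme DMSO wells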
Target sequence (Q9NZ20 whole entry, looked up): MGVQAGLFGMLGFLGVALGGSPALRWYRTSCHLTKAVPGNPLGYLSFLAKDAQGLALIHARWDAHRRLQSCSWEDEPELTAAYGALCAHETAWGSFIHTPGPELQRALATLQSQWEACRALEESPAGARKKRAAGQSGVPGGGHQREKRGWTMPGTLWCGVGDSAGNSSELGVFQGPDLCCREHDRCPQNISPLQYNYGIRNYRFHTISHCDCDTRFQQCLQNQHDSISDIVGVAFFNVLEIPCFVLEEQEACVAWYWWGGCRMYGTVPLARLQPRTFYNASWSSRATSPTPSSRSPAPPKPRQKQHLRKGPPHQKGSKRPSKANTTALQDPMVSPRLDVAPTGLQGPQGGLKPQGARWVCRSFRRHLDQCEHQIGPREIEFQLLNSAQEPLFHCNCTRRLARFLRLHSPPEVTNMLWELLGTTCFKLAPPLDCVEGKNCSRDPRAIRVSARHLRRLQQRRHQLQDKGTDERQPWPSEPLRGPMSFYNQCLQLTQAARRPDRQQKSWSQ
PLC-gamma1 inh = inhibitors of human phospholipase C gamma1 | P19174 | purified PLC-gamma1, fluorogenic substrate, fluorescence | inhibition, % at 12.2 µM | 370,000 compounds, 0.84% hits; in the data active = inhibition above about 9.5%
PLCb3 inh = inhibitors of human phospholipase C beta3 | Q01970 | Purified PLC-beta3, fluorogenic substrate, fluorescence | inhibition, % at 12.2 µM | 370,000 compounds, 0.18% hits | AID 720704; in the data active = inhibition above about 11%;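 note: 0% = median of compound wells on plate and 100% = full blocker control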
ADAM17 inh = inhibits human ADAM17; P78536; recombinant ADAM17, EDANS/DABCYL FRET peptide cleavage; inhibition, % at 6.95 µM; 370,000 compounds, 0.83% hits; AID 720648;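 active = inhibition above the mean of compounds lying between control limits plus 3 SD, set per campaign, cut at about 8.5% in these data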;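 note: 0% = DMSO-only wells as the low control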
proKLK7 act = activators of human kallikrein-7 zymogen. purified proKLK7, EDANS-DABCYL substrate fluorescence; 100% is mature enzyme control, 0% vehicle. activation, % at 7 µM. 370,000 compounds, 0.9% hits. AID 652039;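 active = activation above the mean of all tested compounds plus 3 SD, computed per campaign excluding outliers beyond control limits, cut at about 13% in these data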
ADAM10 inh = inhibitors of human ADAM10 | O14672 | recombinant ADAM10, EDANS/DABCYL FRET peptide cleavage, 3 h | inhibition, % at 7 µM | 370,000 compounds, 0.62% hits;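 active = inhibition above a per-campaign cutoff equal to the mean of compounds falling between control-based bounds plus 3 SD, cut at about 20% in these data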;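 note: 0% = DMSO wells while the 100% control is not disclosed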
proKLK7 act conf = confirmation of human kallikrein-7 zymogen activators | purified proKLK7, EDANS-DABCYL substrate fluorescence; scaled: vehicle 0, mature enzyme 100 | activation, % at 7 µM | shares compounds with proKLK7 act | 3,200 compounds, 68% hits;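 active = activation, as change over the incubation, above the mean of all tested compounds plus 3 SD, cut at about 13% in these data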
EDANS-DABCYL int = optically interferes with EDANS-DABCYL signal, flagging KLK7 hits | shares compounds with proKLK7 act | EDANS-DABCYL substrate fluorescence interference, no enzyme, 4 h; solvent 0%, active enzyme control 100% | activation, % at 7 µM | 3,200 compounds, 80% hits;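 active = activation above the all-compound mean plus 3 SD, ignoring values outside control-based bounds, cut at about 4.8% in these data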;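 note: value is the 4 h activation minus the activation read at time zero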
K7 EDANS ctr = EDANS fluorescence interference in dose response, no enzyme; AID 720493; shares compounds with proKLK7 act; EC50, µM; EDANS-DABCYL peptide fluorescence interference; 250 compounds, 20% hits;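 active = compounds that raise the fluorescence signal in this interference counterscreen, with EC50 at or below 10 µM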;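 note: intact quenched peptide substrate alone read at 355 nm excitation and 520 nm emission; signal is fluorescence gain from T0 to T4 after four hours at room temperature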
* marks the source's active call; other numbers are inactive results. An excerpt weighted towards active compounds, which were near 3.4% of everything screened.

Screening Nc1nc2nccc(-c3ccc(Cl)cc3)n2n1 returned HGIII-sPLA2 inh 2, PLC-gamma1 inh inactive, PLCb3 inh inactive, ADAM17 inh inactive, proKLK7 act 57*, ADAM10 inh inactive, proKLK7 act conf 70* and EDANS-DABCYL int 85*.
O=C1c2ccccc2[C@@H]2C[C@H](NC34CC5CC(CC(C5)C3)C4)[C@@H](O)CCN12 was read as HGIII-sPLA2 inh 3, PLC-gamma1 inh -2, PLCb3 inh 0, ADAM17 inh -3, proKLK7 act 0 and ADAM10 inh 3.
`CC(C)c1ccc(OCC(=O)Nc2c3c(nn2C(C)(C)C)CS(=O)(=O)C3)cc1` gave HGIII-sPLA2 inh -5, PLC-gamma1 inh -1, PLCb3 inh -4, ADAM17 inh -1, proKLK7 act 1 and ADAM10 inh -7.
Fc1ccc(-n2c(=S)[nH]c3cccnc32)cc1 was read as HGIII-sPLA2 inh 3, PLC-gamma1 inh -1, PLCb3 inh -4, ADAM17 inh -3, proKLK7 act 0 and ADAM10 inh -3.
`CSc1ccc(CN2CCCC(N3CCN(c4ccccc4)CC3)C2)cc1` (stereo not drawn) gave HGIII-sPLA2 inh 5, PLC-gamma1 inh 8, PLCb3 inh -5, ADAM17 inh 6, proKLK7 act 0 and ADAM10 inh 6.
`COC(=O)c1ccccc1SCC(=O)Nc1ccc(N2CCOCC2)cc1` gave HGIII-sPLA2 inh -4, PLC-gamma1 inh -1, PLCb3 inh -5, ADAM17 inh -4, proKLK7 act 1 and ADAM10 inh -14.
For CCC(=O)Oc1c(C(=O)CC)cc2c(C)cc(=O)oc2c1C the results were HGIII-sPLA2 inh 5, PLC-gamma1 inh -140, PLCb3 inh -148, ADAM17 inh -9, proKLK7 act 540*, ADAM10 inh -31, proKLK7 act conf 810* and EDANS-DABCYL int 812*.
Screening NS(=O)(=O)c1ccc(N2CCOCC2)c(C(=O)NCc2ccc3c(c2)OCO3)c1 returned HGIII-sPLA2 inh 0, PLC-gamma1 inh -4, PLCb3 inh -17, ADAM17 inh -3, proKLK7 act 0 and ADAM10 inh -4.
`COc1ccccc1-c1coc2c(CN3CCCCC3C)c(O)ccc2c1=O` (stereo not drawn) gave HGIII-sPLA2 inh 0, PLC-gamma1 inh inactive, PLCb3 inh inactive, ADAM17 inh inactive, proKLK7 act 53*, ADAM10 inh inactive, proKLK7 act conf 66* and EDANS-DABCYL int 64*.
CC(=O)NC(c1ccc(Cl)cc1)c1ccc2cccnc2c1O (stereo not drawn) was read as HGIII-sPLA2 inh 8, PLC-gamma1 inh -16, PLCb3 inh -36, ADAM17 inh 7, proKLK7 act 0 and ADAM10 inh 7.
Screening COc1ccc(-c2nc3ccc(N4CCN(C)CC4)cc3c(=O)[nH]2)cc1 returned HGIII-sPLA2 inh 0, PLC-gamma1 inh -321, PLCb3 inh -364, ADAM17 inh -118, proKLK7 act 14*, ADAM10 inh -315, proKLK7 act conf 3 and EDANS-DABCYL int 5.5*.
O=C(CSCc1c(F)cccc1F)Nc1ccccc1 was read as HGIII-sPLA2 inh -4, PLC-gamma1 inh 0, PLCb3 inh 1, ADAM17 inh -2, proKLK7 act 0 and ADAM10 inh -5.
CC(C)=CCn1c2ccc(NC(=O)Nc3cccnc3)cc2c(=O)n1C was read as HGIII-sPLA2 inh 7, PLC-gamma1 inh -306, PLCb3 inh -415, ADAM17 inh -429, proKLK7 act 21*, ADAM10 inh inactive, proKLK7 act conf 6 and EDANS-DABCYL int 9.4*.
